Beta2AR agonist – human beta-2 adrenergic receptor agonism by FAP | response, % (concentration not given with the values) | 0.43% of 340,000 active | Am2.2-beta2AR cells, FAP receptor internalization, flow cytometry | P07550;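 active = response above a set limit, near 3 SD of response in nonfluorescent compounds, cut at about 42% in these data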
Target sequence (P07550 whole entry, looked up): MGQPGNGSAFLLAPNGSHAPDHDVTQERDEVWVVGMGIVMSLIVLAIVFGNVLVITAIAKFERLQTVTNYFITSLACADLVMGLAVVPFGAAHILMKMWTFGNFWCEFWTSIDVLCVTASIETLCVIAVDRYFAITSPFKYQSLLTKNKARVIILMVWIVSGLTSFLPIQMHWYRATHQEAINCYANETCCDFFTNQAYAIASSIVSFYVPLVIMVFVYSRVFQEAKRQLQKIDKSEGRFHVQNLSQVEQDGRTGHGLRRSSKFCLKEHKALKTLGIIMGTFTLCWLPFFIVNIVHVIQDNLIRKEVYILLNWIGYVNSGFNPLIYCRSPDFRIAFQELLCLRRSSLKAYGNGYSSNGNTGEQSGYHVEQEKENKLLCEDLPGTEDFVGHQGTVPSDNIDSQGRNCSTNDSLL
KKLEB cytotox – counter-screen for CF NF-kB inhibitors: cytotoxicity. KKLEB CF airway cells viability, ATPlite luminescence, overnight; hits give low values; cells stimulated with P. aeruginosa culture filtrate. AID 602141. activity change (cytotoxicity), % at 5 µM. 0.36% of 360,000 active;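 active = corrected activity change at or below -50% at 5 µM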
CF NFkB inh – cystic fibrosis NF-kB activation inhibition; KKLEB NF-kB-GFP reporter, PAF-induced, GFP fluorescence overnight; 0.86% of 360,000 active; inhibition, % at 5 µM;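 active = at least 50% inhibition at 5 µM, scaled per plate between neutral and stimulator controls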;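 also: PAF is a Pseudomonas aeruginosa culture filtrate used as stimulus; plate controls were PAF-stimulated DMSO wells for no effect and unstimulated DMSO wells for full effect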
TRPM1 prom inh – MITF TRPM1 promoter inhibition in SK-MEL-5 cells | SK-MEL-5 TRPM1 promoter luciferase, 24 h | inhibition, % at 12.5 µM | 0.83% of 330,000 active | AID 488899;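 active = mean inhibition across replicates of 60% or more, whatever share of single replicates reaches that level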
HIF-2a inh – blocks HIF-2a reporter activity; 0.72% of 360,000 active; 786-0 RCC cells HIF-2a reporter, luciferase luminescence, overnight; AID 624352; inhibition, % at 18.8 µM;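 active = inhibition of the luminescence signal of 40% or more relative to plate controls, in a single-dose primary screen at 18.75 µM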
Peg3 prom inh-1 – Peg3 promoter activity inhibition. inhibition, % at 20 µM. HeLa PEG-Prom luciferase reporter, luminescence, overnight. 1.7% of 360,000 active;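 active = inhibition of at least 50% at 20 µM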
Peg3 prom inh-2 – confirmation of Peg3 promoter inhibitors. shares compounds with Peg3 prom inh-1. HeLa PEG-Prom luciferase reporter, luminescence, overnight. inhibition, % at 20 µM. 84% of 1,300 active. AID 602417;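 active = at 20 µM dose, 40% or more inhibition averaged across four replicates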
CF NFkB conf – CF NF-kB inhibition confirmation, single concentration; shares compounds with CF NFkB inh; KKLEB CF airway cells, PAF-induced NF-kB-GFP fluorescence, overnight; inhibition, % at 5 µM; 64% of 1,300 active; AID 602472; in the data active = inhibition above about 40%;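 also: stimulus PAF is a Pseudomonas aeruginosa filtrate and not platelet activating factor; plate controls were DMSO wells with stimulus for no effect and unstimulated DMSO wells for full effect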
Active calls of the source: *; x = no result given. Sampled rows, rich in hits. Any-hit rate of the full collection: about 2.8%.

SMILES | Beta2AR agonist | KKLEB cytotox | CF NFkB inh | TRPM1 prom inh | HIF-2a inh | Peg3 prom inh-1 | Peg3 prom inh-2 | others
O=c1nc(/C=C/c2ccc(Cl)cc2Cl)cc(C(F)(F)F)[nH]1 | 9.5 | 12.7 | 32.3 | -5.5 | -37.1 | -0.5 | x
Cc1cc(C)cc(N2C(=O)NC(=O)/C(=C\c3cccn3-c3ccc(Cl)cc3)C2=O)c1 | 7.7 | 3.8 | 20.1 | 50.8 | 15.0 | 104.2* | 56.0*
CCCCn1nnnc1C(C1CC1)N1CCC2(CC1)C(=O)NCN2c1ccccc1 (configuration not stated) | x | -5.5 | 2.0 | x | 8.6 | 7.2 | x
CC[C@@H](O)C[C@H]1CCC[C@@]2(C[C@@H]3OC(=O)/C=C/[C@@](C)(O)[C@@H](O)[C@H](C)[C@@H](O)[C@H](OC4CCC(N(C)C)C(C)O4)[C@@H](O)[C@](C)(O)CCCCC/C=C/[C@@H]4CC(C)(C)O[C@@]4(O)C[C@H](O2)[C@H]3C)O1 (some centres not stated) | 18.9 | 8.2 | 27.8 | 75.8* | -15.2 | 89.2* | 92.5*
N#Cc1ccc(Cn2cc(C=O)c3ccccc32)cc1 | 3.5 | -0.7 | 6.8 | -85.7 | 4.5 | 73.6* | 60.6*
CNCC[C@@H](Oc1ccc(C(F)(F)F)cc1)c1ccccc1 | 23.2 | -21.3 | 14.1 | -9.0 | -11.7 | 73.7* | 68.7*
NCC(CC(=O)O)c1ccc(Cl)cc1 (configuration not stated) | -4.2 | 3.2 | -17.6 | 3.1 | 16.3 | -9.4 | x
CCC1(OC(=O)CN)C(=O)OCc2c1cc1n(c2=O)Cc2cc3ccccc3nc2-1 (configuration not stated) | 9.3 | -33.5 | 79.2* | 80.0* | 33.9 | 83.5* | 72.6*
COC(=O)C1=C(c2ccc(-c3ccccc3)c(F)c2)C[C@@H]2CC[C@H]1N2C(=O)NCCOc1ccc(OC)cc1 | -0.7 | -8.9 | 15.7 | 14.5 | 14.9 | 22.9 | x
COc1cc2nc(CN3CC=C(c4ccccc4)CC3)[nH]c(=O)c2cc1OC | 14.6 | -6.8 | 68.9* | 0.8 | -210.5 | 102.0* | 93.6*
CC(=O)OC1(C)CC(C)C(=O)C(C(O)CC2CC(=O)NC(=O)C2)C1 (configuration not stated) | 67.6* | -43.6 | 80.6* | 84.0* | 77.3* | 105.4* | 97.8* | CF NFkB conf=114.1*
Cc1ccc(C)c(NP(=O)(Oc2ccccc2)Oc2ccccc2)c1 | 18.6 | -67.4* | 97.0* | -9.7 | 10.4 | 63.0* | 66.8*
O=C1NCN(c2ccccc2)C12CCN(C(c1cccs1)c1nnnn1Cc1ccccc1)CC2 (configuration not stated) | x | -2.4 | -11.0 | x | 15.7 | 50.0* | 40.5*
CC(=O)OC1CC[C@]2(C#N)[C@H]3CC[C@]4(C)[C@H](C5C=CC(=O)O5)CCC4(O)C3CCC2(O)C1 (some centres not stated) | -5.1 | -15.1 | 22.1 | 34.3 | 4.3 | 75.6* | 86.6*
COc1ccc(-n2nnnc2C(CCSC)N2CCC(n3c(=O)[nH]c4ccccc43)CC2)cc1 (configuration not stated) | x | -23.7 | 80.7* | x | -16.3 | 56.5* | 42.4* | CF NFkB conf=69.8*
O=[N+]([O-])c1ccc(NC2CCCC2)c2ccncc12 | 11.9 | -7.2 | 28.3 | -1.2 | 21.2 | 25.7 | x
CC1CN1P1(=O)OCC(C)([N+](=O)[O-])CO1 (configuration not stated) | -1.2 | -3.7 | -5.4 | -4.2 | 5.1 | -2.0 | x
CCCCn1nnnc1C(CCSC)N1CCC(n2c(=O)[nH]c3ccccc32)CC1 (configuration not stated) | x | 9.3 | -23.3 | x | -8.3 | 51.8* | 67.8*
O=[N+]([O-])c1ccc(NC2CCN(Cc3ccccc3)CC2)c2ccncc12 | 1.7 | -8.5 | -17.8 | 17.6 | 28.7 | 67.3* | 77.7*
COc1ccc(-n2c(/C=C/c3ccc(O)c(OC)c3)nc3ccccc3c2=O)cc1 | -23.7 | -26.9 | 33.4 | 4.2 | 24.1 | 55.5* | 68.8*
Cc1nn(Cc2ccccc2)c(C)c1C=C1C(=O)NC(=O)NC1=O | 8.7 | 15.0 | -11.8 | -10.8 | 16.5 | 8.7 | x
CCOCCN1CCN(c2nnc3n2-c2ccc(Cl)cc2C(c2ccccc2Cl)=NC3)CC1 | -12.2 | 1.3 | -5.1 | -1.3 | 16.5 | 13.0 | x
O=C1NC(=S)NC(=O)C1=Cc1cccn1-c1ccc(O)cc1 | 71.4* | 2.1 | 25.5 | 94.1* | 55.7* | 70.8* | 49.1*
CCC(=O)c1cn(Cc2ccc(C#N)cc2)c2ccccc12 | -8.9 | -8.0 | 3.4 | -9.0 | 13.4 | 10.5 | x
C/C=C1\NC(=O)[C@H](C)NC(=O)[C@@H](NC(=O)[C@H](Cc2ccc(O)cc2)NC(=O)[C@@H](NC(=O)/C(C)=C/C)C(C)C)[C@@H](C)OC(=O)[C@H](CCCc2ccc(O)cc2)NC(=O)[C@@H](CCC(=O)O)NC1=O | x | -0.9 | -0.9 | x | 4.8 | -5.4 | x
SMILES | Beta2AR agonist | KKLEB cytotox | CF NFkB inh | TRPM1 prom inh | HIF-2a inh | Peg3 prom inh-1 | Peg3 prom inh-2 | others
COc1cccc(C(c2nnnn2-c2c(C)cccc2C)N2CCC(n3c(=O)[nH]c4ccccc43)CC2)c1OC (configuration not stated) | x | -6.1 | 20.1 | x | -4.2 | 57.5* | 41.9*
c1ccc(NC2=NCCS2)cc1 | -3.0 | 8.5 | -11.3 | -2.1 | 14.0 | -1.1 | x
Cc1ccc(S(=O)(=O)NP(=O)(Oc2ccccc2)Oc2ccccc2)cc1 | 0.3 | -1.5 | 7.3 | 3.9 | -1.8 | 4.0 | x
COc1ccccc1C=C1C(=O)NC(=S)NC1=O | 3.7 | 13.5 | -25.9 | 4.6 | 3.2 | -1.8 | x
O=c1c2ccccc2nc(CSc2ncnc3nc[nH]c23)n1-c1ccc(Cl)c(Cl)c1 | 4.8 | -5.7 | 0.9 | 2.5 | 27.1 | 60.2* | 45.1*
COC(=O)C1=C(c2ccc(OC(F)(F)F)cc2)C[C@@H]2CC[C@H]1N2C(=O)NCCc1ccccc1 | 4.8 | -5.4 | 22.3 | -0.6 | 10.8 | -0.7 | x
COc1ccc(N2C(=O)CC(N3CCC(n4c(=O)[nH]c5ccccc54)CC3)C2=O)cc1 (configuration not stated) | 8.3 | -15.8 | -0.6 | -10.2 | 17.2 | 9.4 | x
C[C@]12CCC(=O)C=C1C=CC1C2CC[C@@]2(C)C1CC[C@@H]2O (some centres not stated) | -2.2 | -11.6 | 23.8 | 22.6 | 7.6 | 27.3 | x
CC12CN3CN(C1)CC(c1ccccc1)(C3)C2=O | 0.2 | 1.6 | 6.8 | 9.3 | 5.9 | 16.4 | x
COC(=O)C1=C(c2ccc(S(C)(=O)=O)cc2)C[C@@H]2CC[C@H]1N2C(=O)NC(C)C | 7.8 | 6.0 | 13.7 | 2.0 | 9.8 | 1.2 | x

High-throughput results: PubChem BioAssay, several laboratories
